From PubChem BioAssay

Assay: PSAC antagonists in infected red cells, primary screen, cell-based, P. falciparum Indochina, OD700, 18 h (AID 1157)
Details: P. falciparum Indochina infected erythrocytes, osmotic lysis OD700, 18 h; higher = more signal, called active from +8 up or from −8 down

z-score, inactive:
CC1CC/C=C\[C@H]2OC34C=CCN(Cc5ccccc5)C(=O)[C@H]3N(CCCCCO)C(=O)[C@@H]4C2C(=O)O1 (some centres undefined) -0.0374
COCCOC(=O)N1C(=O)[C@@]2(c3cc(C#CCNC(N)=O)ccc31)[C@H](C(=O)N1CCc3cc(OC)c(OC)cc3C1)[C@H]1C(=O)O[C@H](c3ccccc3)[C@H](c3ccccc3)N1[C@@H]2c1ccc(OCCO)cc1 0.778
O=C1OCCC/C=C\[C@H]2OC34C=CCN(Cn5nnc6ccccc65)C(=O)[C@H]3N(CCCCCO)C(=O)[C@@H]4C12 (some centres undefined) 0.479
O=C(O)[C@@]1(Cc2ccccc2)N=C(c2ccc(OCCCO)cc2)O[C@H]1c1ccccc1 0.445
Cc1ccc(S[C@]2(C(=O)NC3CC3)CC(=O)N(C3CCCCC3)[C@@H]2c2ccc(CO)cc2I)cc1 0.427
O=C/C=C/c1ccc2c(c1)OCO2 -2.47
CC(C)(C)OC(=O)CC[C@@]1(C(=O)O)N=C(c2ccc(OCCCO)cc2)O[C@@H]1c1ccccc1N=[N+]=[N-] 7.51
COCCOC(=O)N1C(=O)[C@@]2(c3cc(C#CCC(C(=O)OC)C(=O)OC)ccc31)[C@H](C(=O)N1CCN(c3ncccn3)CC1)[C@H]1C(=O)O[C@H](c3ccccc3)[C@H](c3ccccc3)N1[C@@H]2c1ccc(OCCO)cc1 0.857
COCCOC(=O)N1C(=O)[C@@]2(c3cc(C#CCC(C(=O)OC)C(=O)OC)ccc31)[C@H](c1ccc(O)cc1)N1[C@H](c3ccccc3)[C@H](c3ccccc3)OC(=O)[C@H]1[C@@H]2C(N)=O 0.213
